Compound activity: PubChem BioAssay, National Center for Advancing Translational Sciences (NCATS)
A selection: hits, their analogues and other compounds. The true share with any hit is near 6.2%.
HT1080NT lethal: kills 2HG-producing HT-1080-NT fibrosarcoma cells. HT-1080-NT fibrosarcoma viability, CellTiter-Glo ATP luminescence, 48 h. actives 1.6% (n = 360,000). AID 686970. Potency, µM (top dose mostly 46.1 µM), without a hit: at the top dose activity, negative = less viability, hits mostly cytotoxic;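 further: NT is the 2HG producing partner of a matched IDH1 knockdown line; 0% = DMSO-treated cells and -100% = media-only wells without cells; nearly all actives have a fitted effect of over 55% in size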
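Compounds were tested in concentration-response format on HT-1080-NT cells for 48 hours at 37 degrees C. Cell viability came from CellTiter-Glo luminescence; curves were classified by r2, response magnitude and activity.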
HT1080 IDH1KD tx: toxicity to HT-1080 IDH1 knockdown cells (counter line) | HT-1080 IDH1 knockdown viability, ATP luminescence, 48 h | Potency, µM (series often up to 46.1 µM), for the others: at the top dose activity, negative = toxicity, most hits filed as cytotoxic | actives 2% (n = 360,000) | AID 686971;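 further: 0% = DMSO wells and -100% = cell-free medium wells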
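% activity derives from luminescence (CellTiter-Glo), normalised to DMSO and no-cell wells. HT-1080-IDH1KD cells, 750/well, had 48 h compound exposure at 37 °C.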
ATXN2 expr inh: ATXN2 expression inhibition | HEK-293 ATXN2-luciferase reporter, luminescence, 24 h | Potency, µM (highest dose often 57 µM), without a hit: at the highest dose activity change, negative = inhibition, most hits filed as inhibitors | actives 0.72% (n = 360,000); further: on the % scale 0 is the no-effect control and ±100 the full control effect; nearly all actives have a fitted effect of over 55% in size
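ATXN2-luciferase reporter cells (luciferase flanked by upstream and downstream ATXN2 gene portions) were treated 24 h at 37 °C with compounds at up to 57 uM. SteadyGlo luminescence gave expression; GF-AFC fluorescence gave viability.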
KB-3-1 cytotox: KB-3-1 parental cell cytotoxicity; KB-3-1 viability, CellTiter-Glo ATP luminescence, 72 h; Potency, µM (top dose mostly 46.1 µM), usual class: cytotoxic; actives 1.4% (n = 400,000); further: on the % scale 0 is the no-effect control and ±100 the full control effect; nearly all actives have a fitted effect of over 60% in size
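Multi-concentration cytotoxicity screen in KB-3-1 cells grown in DMEM lacking phenol red with 10% FBS. After 72 h at 37 °C with compound, ATP-dependent luminescence was recorded.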
S2 tox: reduces viability in counter-screen for ATXN expression inhibitors; AID 651635; S2 cells (HEK-293 line with an ATXN2-luciferase reporter) viability, CellTiter-Fluor protease fluorescence, 24 h; actives 0.49% (n = 400,000); Potency, µM (doses to about 56.7 µM), actives largely listed as cytotoxic; further: nearly all actives have a fitted effect of over 40% in size
KB-V1 cytotox: kills drug-selected multidrug resistant KB-V1 cells; Potency, µM (top dose mostly 46.1 µM), most hits filed as cytotoxic; KB-V1 MDR cells viability, CellTiter-Glo, 72 h; AID 1347076; actives 3.4% (n = 400,000); further: on the % scale 0 is the no-effect control and ±100 the full control effect; nearly all actives have a fitted effect of over 60% in size
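Cytotoxicity toward P-gp-expressing KB-V1 cells was determined as loss of CellTiter-Glo luminescence after 72 h at 37 degrees C. Compounds were tested in quantitative HTS format across a concentration range, with curves fitted to normalized data.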
* hit, by the source's call; i = inactive; ? = inconclusive; nt = not tested or not shown; [ ] = dose if it differs, or a comment. The call rests on the fitted dose curve; in most records, active means well fitted curve in the direction sought with a large enough effect; inconclusive means small, poorly fitted or top-dose-only effect, or another doubt; inactive means no such curve, though single readings can be large; an effect the other way counts as inactive or inconclusive. Potency means the concentration at half of the fitted maximal effect.

SMILES	HT1080NT lethal	HT1080 IDH1KD tx	ATXN2 expr inh	KB-3-1 cytotox	S2 tox	KB-V1 cytotox
C(=C/c1ccnc2nc(SC/C=C/c3ccccc3)nn12)/c1ccccc1	-17%	-1%	-13%	i	i	16µM*
Cc1ccccc1NC(=O)CCC(=O)N/N=C/c1cc([N+](=O)[O-])ccc1O	-24%	?	-22%	i	i	21µM*
COC(=O)CC1=C(C(=O)OC)C(c2cccs2)C(C#N)=C(N)O1 (centres undefined)	9%	11%	-11%	i	i	i
CC(C)c1cc(C(=O)N2CCCC(CCC(=O)NCc3ccccc3F)C2)n(C)n1 (centres undefined)	-8%	-12%	-22%	?	i	9.2µM*
CCCCc1ccc(NC(=O)COC(=O)c2ccccc2OCC(=O)Nc2ccc(Br)cc2)cc1	nt	nt	nt	?	nt	i
Cc1nc2ccccn2c1-c1csc(Nc2cccc(C(=O)O)c2)n1	-17%	-12%	-12%	i	i	i
COC(=O)C1(C(=O)OC)CCCCN(S(=O)(=O)c2ccc(C)cc2)CCC1	-2%	-14%	-19%	?	i	?
Cc1ccc(OCCSc2nc3ccccc3n2CC(=O)N2CCCCC2)cc1C	nt	nt	4%	i	?	i
Cn1nnnc1SCCNCc1ccc(OCc2ccccc2Cl)cc1	nt	nt	8%	23µM*	i	?
CCOC(=O)c1sc(NC(=O)COc2ccccc2Cl)c(C(=O)OCC)c1C	nt	nt	13%	i	i	i
CCOC(=O)c1ccc(N(C(=O)c2ccccc2)c2ccccc2)cc1	nt	nt	nt	i	nt	i
Cc1nn(Cc2ccc(Cl)cc2)c(C)c1NC(=O)Cn1nc([N+](=O)[O-])c(Cl)c1C	?	-25%	6%	?	i	i
COc1ccc(N2CCN(c3nc(NCCc4ccc(OC)c(OC)c4)nc(OC)n3)CC2)cc1	?	?	28µM*	i	?	i
COC(=O)c1cccc(C(=O)NCc2nc(-c3ccccc3NC(C)=O)oc2C)c1	nt	nt	nt	nt	i	nt
Cc1[nH]ccc2cc3nc4ccccc4c3cc12	15µM*	?	nt	?	nt	10µM*
Cc1ccc2sc(N(CCCN(C)C)C(=O)c3ccc(S(=O)(=O)N4CCc5ccccc5C4)cc3)nc2c1C	21µM*	?	-29%	i	i	i
CCOC(=O)C1=C(C)NC(=O)NC1c1cn(-c2ccccc2)nc1-c1cccs1 (centres undefined)	?	?	-7%	i	i	21µM*
Cc1ccc(Cl)cc1Nc1nc(-c2sc(NC(=O)c3ccco3)nc2C)cs1	?	?	6%	21µM*	i	?
CCOC(=O)c1ccc(COC(=O)c2ccc3c(c2)-c2ccccc2C3=O)cc1	7%	9%	1%	i	i	15µM*
COc1ccc(N2CCC(CNC(=S)Nc3cc(C)ccc3C)C2)cc1 (centres undefined)	-22%	3%	nt	i	i	18µM*
COc1ccc(CN2CCc3nnc(CNC(=O)c4cc(C)oc4C)n3CC2)c2ccccc12	nt	nt	nt	nt	i	nt
CC(O)(c1cccc(F)c1)c1nc(-c2ccc(Cl)cc2)cs1 (centres undefined)	?	?	1%	i	?	i
CCN(CC(=O)NC(C)C)C(=O)C(CCSC)NC(=O)c1cccc(C)c1 (centres undefined)	-1%	-2%	-2%	i	i	23µM*
CCC(=O)c1ccccc1OCCCN1CCC(Cc2ccccc2)CC1	18µM*	?	?	?	?	?
COc1cc(=O)n2c(c1C(=O)N(C)Cc1nccs1)CCN(Cc1ccc(F)c(F)c1)CC2	nt	nt	nt	nt	i	nt
SMILES	HT1080NT lethal	HT1080 IDH1KD tx	ATXN2 expr inh	KB-3-1 cytotox	S2 tox	KB-V1 cytotox
CCOc1ccc(CCNC(c2nnc(-c3ccccc3)o2)c2ccccc2Cl)cc1OCC (centres undefined)	nt	nt	-29%	?	i	i
Clc1ccc(-c2nc3c4ccccc4ccn3c2Cc2ccsc2)cc1	-14%	-1%	3%	i	i	?
O=C(CCCN1CCC(n2c(=S)[nH]c3ccccc32)CC1)c1ccc(F)cc1	nt	nt	nt	nt	i	nt
COc1cccc(Cc2nc3cccnc3n2C2CCN(Cc3ccc(C)s3)CC2)c1	nt	nt	nt	nt	i	nt
CN1CCN(C(=O)CCCN2C(=O)/C(=C/c3cccc(Br)c3)SC2=S)CC1	?	18µM*	?	?	11µM*	?
Cc1ccccc1C(=O)NCCNC(=O)c1ccco1	3%	-4%	4%	i	i	i
CCC(c1nnnn1-c1c(C)cccc1C)N1CCN(c2cccc(C(F)(F)F)n2)CC1 (centres undefined)	-5%	-2%	-4%	?	i	i
COc1cc2c(cc1OC)C(=NO)CCCC2	-4%	0%	nt	i	i	i
Cc1cc2c(c(-c3ccc(Cl)cc3)c1)OC(CNC(=O)Cc1c(C)noc1C)C2 (centres undefined)	nt	nt	nt	nt	i	nt
COC1=C2C[C@H](C)C[C@H](OC)[C@@H](O)[C@@H](C)C=C(C)[C@H](OC(N)=O)[C@@H](OC)C=CC=C(C)C(=O)NC(=CC1=O)C2=O	nt	nt	nt	?	nt	i
C[n+]1c2n(c3ccccc31)N=C(c1ccc(Cl)cc1)CS2	?	?	?	5.8µM*	i	i
O=c1c2c3nc4ccccc4nc3n(/N=C/c3ccccn3)c2ncn1-c1ccccc1	5.8µM*	?	?	i	i	?
COc1ccc(CCNC(=O)CCn2c(=O)c3ccccc3n(Cc3ccccc3)c2=O)cc1OC	nt	nt	5%	i	i	i
O=C(NCC1CCCO1)c1ccc([N+](=O)[O-])o1 (centres undefined)	?	-28%	0%	21µM*	?	?
Cc1cccc(NC(=S)/N=C(\N)Nc2nc(C)c3ccccc3n2)c1	-21%	-27%	-21%	?	?	?
CC(C)CNC(=O)COC(=O)c1c2c(nc3ccccc13)/C(=C\c1cccs1)CC2	-5%	?	21%	i	nt	?
COc1cccc(C2=NOC(C(=O)N3CCN(Cc4ccccc4)CC3)C2)c1OC (centres undefined)	0%	1%	-4%	i	i	5.8µM*
CCn1c(=O)c2cc(C(=O)N(C)c3cc(C)ccc3OC)sc2c2ccccc21	-7%	-2%	nt	i	?	23µM*
